Test systems include DU-145 prostate; K-562 leukemia; MALME-3M melanoma; MDA-MB-231 breast; RXF 393 renal; SF-268 CNS; SF-295 CNS; SF-539 CNS; UACC-257 melanoma; M14 melanoma; HCT-15 colon; HT29 colon; SNB-75 CNS; SNB-19 CNS; U251 CNS; PC-3 prostate; SK-MEL-5 melanoma; UACC-62 melanoma; LOX IMVI melanoma; SK-MEL-28 melanoma.
What all share (test): NCI-60 one-dose screen, 48 h (100 = growth as untreated, 0 = no growth, -100 = all killed)
Holding throughout (conditions): 10 µM

About 83,000 compounds went through this panel and 20% of them were active in at least one assay; those are over-represented in the sample as a whole.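 A percent growth of 40 corresponds to 60% growth inhibition; 0 means no net growth; -100 means all cells died. Active threshold: below 10.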 Values without a mark were called inactive. Activity calls are given as the source filed them.

As to `COc1cc2cc(Oc3ccc(NC(=O)Nc4ccc(Cl)c(Cl)c4)cc3)c(C)nc2cc1OC`, the growth with DU-145 prostate is 24.8%; in the assay with K-562 leukemia it was 12.7%; in the assay with MALME-3M melanoma it was 14.9%; with MDA-MB-231 breast, 47.8%; in the assay on RXF 393 renal, 22.3%; in the assay with SF-268 CNS, 43.7%. The growth in the assay with SF-295 CNS was 0.689% (active); in the assay with SF-539 CNS, 38.5%; in the assay with UACC-257 melanoma it was 1.38% (active); in the assay on M14 melanoma, 25.8%; in the assay on HCT-15 colon, 18.9%; with HT29 colon, 10.9%. Further, the growth in the assay with SNB-75 CNS was 22.4%; with SNB-19 CNS, 28.6%; with U251 CNS, -32.3% (active); in the assay on PC-3 prostate, 4.12% (active); in the assay with SK-MEL-5 melanoma it was -35% (active); with UACC-62 melanoma, 20.4%. Besides, the growth in the assay on LOX IMVI melanoma was 23.1%; in the assay on SK-MEL-28 melanoma, 44.6%.
For `CCOC(=O)c1cc(C(=O)c2ccc(OC)c(OC)c2)n2c1ccc1ccc3cccnc3c12`, the growth in the assay on DU-145 prostate was 21.7%; in the assay with K-562 leukemia, 14.7%; with MALME-3M melanoma, 40.1%; in the assay with MDA-MB-231 breast it was 45.2%; in the assay with RXF 393 renal it was 24.8%; with SF-268 CNS, 51.8%. For the same compound, the growth with SF-295 CNS is 12%; in the assay on SF-539 CNS it was 9.16% (active); with UACC-257 melanoma, 51%; with M14 melanoma, 7.8% (active); with HCT-15 colon it was 31.1%; in the assay on HT29 colon, 6.74% (active). Also, the growth in the assay on SNB-75 CNS is 18%; in the assay with SNB-19 CNS, 45.8%; with U251 CNS it was 24.8%; with PC-3 prostate it was 22.2%; with SK-MEL-5 melanoma, 17.4%; in the assay with UACC-62 melanoma it was 47.4%. The growth in the assay on LOX IMVI melanoma was 31.6%; in the assay on SK-MEL-28 melanoma, 60.2%.
With `CC(C)(C)OC(=O)N1CCc2c(sc3ncnc(N/N=C/c4ccccc4Br)c23)C1`, the growth in the assay with DU-145 prostate was 91.9%; in the assay with K-562 leukemia, 15.9%; in the assay with MALME-3M melanoma it was 90.4%; with MDA-MB-231 breast, 81.3%; in the assay with RXF 393 renal, 81.8%; with SF-268 CNS, 87.8%. For the same compound, the growth in the assay on SF-295 CNS was 89.5%; in the assay on SF-539 CNS, 80.6%; with UACC-257 melanoma it was 82.6%; with M14 melanoma it was 83.3%; in the assay with HCT-15 colon, 25.5%; in the assay on HT29 colon, 77.2%. Further, the growth with SNB-75 CNS was 74.5%; in the assay on SNB-19 CNS, 93.1%; in the assay on U251 CNS, 74.9%; in the assay on PC-3 prostate, 48.1%; in the assay with SK-MEL-5 melanoma, 66.6%; in the assay on UACC-62 melanoma, 60.1%. Moreover, the growth in the assay with LOX IMVI melanoma was 55.5%; with SK-MEL-28 melanoma, 81.9%.
Take `COc1ccc(C(=O)N/N=C/c2cc(C(F)(F)F)ccc2Cl)cc1`: the growth with DU-145 prostate was 105%; in the assay with K-562 leukemia, 95.4%; in the assay with MALME-3M melanoma, 111%; with MDA-MB-231 breast, 89.4%; in the assay on RXF 393 renal it was 74.9%; in the assay on SF-268 CNS, 112%. The growth was 78.2% with SF-295 CNS; 104% in the assay on SF-539 CNS; 105% in the assay with UACC-257 melanoma; 104% in the assay with M14 melanoma; 73.2% in the assay on HCT-15 colon; 99.7% with HT29 colon. Moreover, the growth was 101% in the assay with SNB-75 CNS; 91.9% with SNB-19 CNS; 109% with U251 CNS; 90.9% in the assay on PC-3 prostate; 85.5% in the assay with SK-MEL-5 melanoma; 76.9% with UACC-62 melanoma. Besides, the growth is 92.4% with LOX IMVI melanoma and 96.5% in the assay on SK-MEL-28 melanoma.
With `COc1cc(/C=C2\CCCC3C2=Nc2ccccc2NC3c2cc(OC)c(OC)c(OC)c2)cc(OC)c1OC` (stereo not given), the growth with DU-145 prostate is 4.98% (active); with K-562 leukemia, 5.35% (active); in the assay with MALME-3M melanoma it was -34.9% (active); with MDA-MB-231 breast it was 24.1%; with RXF 393 renal, -49.6% (active); with SF-268 CNS, 26%. For the same compound, the growth is -10.8% (active) in the assay with SF-295 CNS; 35.2% in the assay on SF-539 CNS; 16.3% in the assay with UACC-257 melanoma; -0.908% (active) in the assay on M14 melanoma; 6.11% (active) in the assay with HCT-15 colon; -3.94% (active) in the assay on HT29 colon. Further, the growth in the assay with SNB-75 CNS was 54.5%; in the assay on SNB-19 CNS, 64.4%; with U251 CNS it was -11.4% (active); with PC-3 prostate, 38.2%; in the assay with SK-MEL-5 melanoma it was -52% (active); in the assay with UACC-62 melanoma, -32.6% (active). Moreover, the growth in the assay with LOX IMVI melanoma is -62% (active); in the assay with SK-MEL-28 melanoma, 29.4%.
Turning to `C=C(C)[C@@H]1CC[C@]2(COCCC#N)CC[C@]3(C)[C@H](CC[C@@H]4[C@@]5(C)Cc6c([nH]c7ccccc67)C(C)(C)[C@@H]5CC[C@]43C)[C@@H]12`, the growth in the assay with DU-145 prostate is 100%; with K-562 leukemia it was 100%; in the assay with MALME-3M melanoma, 119%; with MDA-MB-231 breast it was 109%; in the assay on RXF 393 renal it was 112%; in the assay with SF-268 CNS it was 101%. The growth in the assay with SF-295 CNS is 104%; with SF-539 CNS, 101%; with UACC-257 melanoma it was 116%; with M14 melanoma, 98.7%; in the assay on HCT-15 colon it was 102%; in the assay with HT29 colon, 89.7%. The growth with SNB-75 CNS is 90.9%; in the assay with SNB-19 CNS it was 99.1%; in the assay on U251 CNS, 102%; in the assay on PC-3 prostate, 92.9%; in the assay on SK-MEL-5 melanoma, 98.2%; in the assay on UACC-62 melanoma, 105%. Further, the growth in the assay on LOX IMVI melanoma was 92.1%; in the assay with SK-MEL-28 melanoma, 100%.
On to `COc1cccc(-c2nc3sccn3c2-c2cccc(S(C)(=O)=O)c2)c1`, for which the growth with DU-145 prostate is 110%; in the assay on K-562 leukemia, 95.5%; in the assay with MALME-3M melanoma, 129%; in the assay with MDA-MB-231 breast, 93.4%; in the assay on RXF 393 renal, 84.1%; with SF-268 CNS, 100%. In addition, the growth is 94.4% in the assay with SF-295 CNS; 94.3% with SF-539 CNS; 115% in the assay on UACC-257 melanoma; 119% in the assay on M14 melanoma; 95.3% with HCT-15 colon; 118% in the assay on HT29 colon. The growth with SNB-75 CNS was 95.1%; in the assay on SNB-19 CNS, 99.2%; in the assay on U251 CNS, 106%; in the assay on PC-3 prostate, 94.7%; with SK-MEL-5 melanoma, 94.8%; with UACC-62 melanoma, 99.4%. Besides, the growth with LOX IMVI melanoma was 88.6%; in the assay on SK-MEL-28 melanoma, 112%.
For `CS(=O)(=O)c1nccc(-c2c(-c3cccc(OCCc4ccccc4)c3)nc3sccn23)n1`, the growth with DU-145 prostate is 108%; with K-562 leukemia, 95.5%; in the assay on MALME-3M melanoma, 102%; with MDA-MB-231 breast it was 93.7%; with RXF 393 renal it was 118%; in the assay with SF-268 CNS, 106%. Further, the growth in the assay with SF-295 CNS is 109%; in the assay with SF-539 CNS, 103%; in the assay with UACC-257 melanoma, 101%; in the assay with M14 melanoma, 114%; in the assay on HCT-15 colon, 108%; with HT29 colon, 99.7%. Also, the growth with SNB-75 CNS is 98.4%; in the assay on SNB-19 CNS, 92.6%; with U251 CNS, 99.4%; with PC-3 prostate it was 86.9%; in the assay with SK-MEL-5 melanoma, 78.3%; in the assay on UACC-62 melanoma it was 85.9%. Further, the growth is 94.2% with LOX IMVI melanoma and 112% in the assay with SK-MEL-28 melanoma.

(Values after PubChem BioAssay (NCI).)
